# This is one part of a sample in which the strongest signals are shown more often than they occur.
# B1: CFEM-PPl (Pichia pastoris), F2QPV1 (protein)
# chain: AVATPPACLLACAAEVVKESSDCDALNNIQCICENEGSAIHACLESTCPDGLSSTALQSFEDVCESVGTEANLDE
# Experiments:
# Test in all cases: glycan array binding signal (z-score within array); higher = stronger binding
# Conditions in all cases: glycan notation: IUPAC condensed, linker removed
# [1] = target: Fuc(a1-2)Gal(b1-3)GalNAc(b1-3)Gal(a1-4)Gal(b1-4)Glc
# Summary of the method: (§1)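 Arrays were curated from the Consortium for Functional Glycomics database, 3228 in total, and kept only where the protein sequence was available. Binding is expressed as a within-array Z-score. This score was averaged across arrays of the same protein sequence at different concentrations or buffers and across linkers, and negative values can be read as non-binding.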
# [2] = target: Fuc(a1-2)Gal(b1-3)GlcNAc(b1-3)Gal(b1-4)Glc
# Summary of the method: as §1
# [3] = target: Fuc(a1-2)Gal(b1-3)[Fuc(a1-4)]GlcNAc
# Summary of the method: as §1
# Fuc(a1-2)Gal(b1-4)Glc = target: Fuc(a1-2)Gal(b1-4)Glc
# Summary of the method: as §1
# [4] = target: Fuc(a1-2)[Gal(a1-3)]Gal(b1-4)GlcNAc(b1-2)Man(a1-3)[Fuc(a1-2)[Gal(a1-3)]Gal(b1-4)GlcNAc(b1-2)Man(a1-6)]Man(b1-4)GlcNAc(b1-4)GlcNAc
# Summary of the method: as §1
# [5] = target: Fuc(a1-2)[Gal(a1-4)]Gal(b1-4)GlcNAc
# Summary of the method: as §1
# [6] = target: Fuc(a1-2)[GalNAc(a1-3)]Gal(b1-3)GlcNAc(b1-2)Man(a1-3)[Fuc(a1-2)[GalNAc(a1-3)]Gal(b1-3)GlcNAc(b1-2)Man(a1-6)]Man(b1-4)GlcNAc(b1-4)GlcNAc
# Summary of the method: as §1
# [7] = target: Fuc(a1-2)[GalNAc(a1-3)]Gal(b1-4)[Fuc(a1-3)]GlcNAc(b1-3)GalNAc
# Summary of the method: as §1
# [8] = target: Fuc(a1-3)[Gal(b1-4)]GlcNAc(b1-6)GalNAc
# Summary of the method: as §1
# [9] = target: Gal(a1-3)Gal(b1-3)GlcNAc(b1-2)Man(a1-3)[Gal(a1-3)Gal(b1-3)GlcNAc(b1-2)Man(a1-6)]Man(b1-4)GlcNAc(b1-4)GlcNAc
# Summary of the method: as §1
# [10] = target: Gal(a1-3)Gal(b1-3)GlcNAc(b1-3)GalNAc
# Summary of the method: as §1
# Gal(a1-3)GalNAc = target: Gal(a1-3)GalNAc
# Summary of the method: as §1
# Gal(b1-3)Gal = target: Gal(b1-3)Gal
# Summary of the method: as §1
# Gal(b1-3)Gal(b1-4)GlcNAc = target: Gal(b1-3)Gal(b1-4)GlcNAc
# Summary of the method: as §1
# Gal(b1-3)GalNAc = target: Gal(b1-3)GalNAc
# Summary of the method: as §1
# [11] = target: Gal(b1-3)GalNAc(a1-3)[Fuc(a1-2)]Gal(b1-4)Glc
# Summary of the method: as §1
# Gal(b1-3)GalNAc(b1-3)Gal = target: Gal(b1-3)GalNAc(b1-3)Gal
# Summary of the method: as §1
# [12] = target: Gal(b1-3)GalNAc(b1-4)Gal(b1-4)Glc
# Summary of the method: as §1
# [13] = target: Gal(b1-3)GalNAc(b1-4)[Neu5Ac(a2-3)]Gal(b1-4)Glc
# Summary of the method: as §1
# Gal(b1-3)GlcNAc6S = target: Gal(b1-3)GlcNAc6S
# Summary of the method: as §1
# [14] = target: Gal(b1-3)[Fuc(a1-4)]GlcNAc
# Summary of the method: as §1
# [15] = target: Gal(b1-3)[GlcNAc(b1-6)]GalNAc
# Summary of the method: as §1
# [16] = target: Gal(b1-3)[Neu5Ac(a2-6)]GalNAc
# Summary of the method: as §1
# Gal(b1-4)Glc6S = target: Gal(b1-4)Glc6S
# Summary of the method: as §1
# [17] = target: Gal(b1-4)GlcNAc(b1-2)Man(a1-3)Man(b1-4)GlcNAc(b1-4)GlcNAc
# Summary of the method: as §1
# [18] = target: Gal(b1-4)GlcNAc(b1-2)Man(a1-3)[GlcNAc(b1-4)][Gal(b1-4)GlcNAc(b1-2)Man(a1-6)]Man(b1-4)GlcNAc(b1-4)GlcNAc
# Summary of the method: as §1
# [19] = target: Gal(b1-4)GlcNAc(b1-2)[Gal(b1-4)GlcNAc(b1-6)]Man(a1-6)[Gal(b1-4)GlcNAc(b1-2)Man(a1-3)]Man(b1-4)GlcNAc(b1-4)[Fuc(a1-6)]GlcNAc
# Summary of the method: as §1
# [20] = target: Gal(b1-4)GlcNAc(b1-3)Gal(b1-4)GlcNAc(b1-3)GalNAc
# Summary of the method: as §1
# [21] = target: Gal3S(b1-4)[Fuc(a1-3)]GlcNAc
# Summary of the method: as §1
# Gal3S6S(b1-4)GlcNAc6S = target: Gal3S6S(b1-4)GlcNAc6S
# Summary of the method: as §1
# Gal6S(b1-4)GlcNAc6S = target: Gal6S(b1-4)GlcNAc6S
# Summary of the method: as §1
# GlcA(b1-6)Gal = target: GlcA(b1-6)Gal
# Summary of the method: as §1
# [22] = target: GlcNAc(a1-6)Gal(b1-4)GlcNAc
# Summary of the method: as §1
# [23] = target: GlcNAc(b1-2)Man(a1-3)[GlcNAc(b1-4)][GlcNAc(b1-2)Man(a1-6)]Man(b1-4)GlcNAc(b1-4)[Fuc(a1-6)]GlcNAc
# Summary of the method: as §1
# [24] = target: GlcNAc(b1-3)Gal(b1-4)GlcNAc(b1-3)Gal(b1-4)GlcNAc(b1-3)Gal(b1-4)GlcNAc(b1-2)Man(a1-3)[GlcNAc(b1-3)Gal(b1-4)GlcNAc(b1-3)Gal(b1-4)GlcNAc(b1-3)Gal(b1-4)GlcNAc(b1-2)Man(a1-6)]Man(b1-4)GlcNAc(b1-4)[Fuc(a1-6)]GlcNAc
# Summary of the method: as §1
# [25] = target: GlcNAc(b1-3)[GlcNAc(b1-4)][GlcNAc(b1-6)]GlcNAc
# Summary of the method: as §1
# [26] = target: Man(a1-2)Man(a1-6)[Man(a1-3)]Man(a1-6)[Man(a1-2)Man(a1-2)Man(a1-3)]Man
# Summary of the method: as §1
# [27] = target: Man(a1-3)[Man(a1-6)]Man(a1-6)[Man(a1-3)]Man
# Summary of the method: as §1
# [28] = target: Neu5Ac(a2-3)Gal(b1-4)GlcNAc(b1-3)Gal(b1-4)[Fuc(a1-3)]GlcNAc
# Summary of the method: as §1
# [29] = target: Neu5Ac(a2-3)Gal(b1-4)[Fuc(a1-3)]GlcNAc(b1-3)Gal(b1-4)[Fuc(a1-3)]GlcNAc(b1-3)Gal(b1-4)[Fuc(a1-3)]GlcNAc
# Summary of the method: as §1
# [30] = target: Neu5Ac(a2-3)Gal(b1-4)[Fuc(a1-3)]GlcNAc6S
# Summary of the method: as §1
# [31] = target: Neu5Ac(a2-6)Gal(b1-4)GlcNAc
# Summary of the method: as §1
# [32] = target: Neu5Ac(a2-6)Gal(b1-4)GlcNAc(b1-2)[Neu5Ac(a2-6)Gal(b1-4)GlcNAc(b1-4)]Man(a1-3)[GlcNAc(b1-4)][Neu5Ac(a2-6)Gal(b1-4)GlcNAc(b1-2)[Neu5Ac(a2-6)Gal(b1-4)GlcNAc(b1-6)]Man(a1-6)]Man(b1-4)GlcNAc(b1-4)GlcNAc
# Summary of the method: as §1
# [33] = target: Neu5Ac(a2-6)Gal(b1-4)GlcNAc(b1-3)Gal(b1-4)GlcNAc
# Summary of the method: as §1
# [34] = target: Neu5Ac(a2-6)Gal(b1-4)GlcNAc(b1-3)GalNAc
# Summary of the method: as §1
# [35] = target: Neu5Ac(a2-8)Neu5Ac(a2-8)Neu5Ac(a2-8)Neu5Ac(a2-3)[GalNAc(b1-4)]Gal(b1-4)Glc
# Summary of the method: as §1
# [36] = target: Neu5Ac9Ac(a2-3)Gal(b1-4)GlcNAc
# Summary of the method: as §1
# [37] = target: Neu5Gc(a2-8)Neu5Gc(a2-3)Gal(b1-4)GlcNAc
# Summary of the method: as §1
binder,measurement,setting,value
B1,glycan array binding signal (z-score),[1],-0.182
same,glycan array binding signal (z-score),[2],-0.261
same,glycan array binding signal (z-score),[3],-0.299
same,glycan array binding signal (z-score),Fuc(a1-2)Gal(b1-4)Glc,-0.216
same,glycan array binding signal (z-score),[4],-0.252
same,glycan array binding signal (z-score),[5],-0.168
same,glycan array binding signal (z-score),[6],-0.271
same,glycan array binding signal (z-score),[7],2.17
same,glycan array binding signal (z-score),[8],0.273
same,glycan array binding signal (z-score),[9],-0.051
same,glycan array binding signal (z-score),[10],-0.151
same,glycan array binding signal (z-score),Gal(a1-3)GalNAc,-0.249
same,glycan array binding signal (z-score),Gal(b1-3)Gal,8.35
same,glycan array binding signal (z-score),Gal(b1-3)Gal(b1-4)GlcNAc,4.73
same,glycan array binding signal (z-score),Gal(b1-3)GalNAc,4.58
same,glycan array binding signal (z-score),[11],0.63
same,glycan array binding signal (z-score),Gal(b1-3)GalNAc(b1-3)Gal,7.59
same,glycan array binding signal (z-score),[12],11.5
same,glycan array binding signal (z-score),[13],1.48
same,glycan array binding signal (z-score),Gal(b1-3)GlcNAc6S,0.224
same,glycan array binding signal (z-score),[14],-0.109
same,glycan array binding signal (z-score),[15],1.52
same,glycan array binding signal (z-score),[16],8.06
same,glycan array binding signal (z-score),Gal(b1-4)Glc6S,0.326
same,glycan array binding signal (z-score),[17],-0.158
same,glycan array binding signal (z-score),[18],-0.371
same,glycan array binding signal (z-score),[19],0.199
same,glycan array binding signal (z-score),[20],-0.058
same,glycan array binding signal (z-score),[21],-0.308
same,glycan array binding signal (z-score),Gal3S6S(b1-4)GlcNAc6S,-0.019
same,glycan array binding signal (z-score),Gal6S(b1-4)GlcNAc6S,0.881
same,glycan array binding signal (z-score),GlcA(b1-6)Gal,1.49
same,glycan array binding signal (z-score),[22],1.68
same,glycan array binding signal (z-score),[23],-0.286
same,glycan array binding signal (z-score),[24],-0.05
same,glycan array binding signal (z-score),[25],-0.262
same,glycan array binding signal (z-score),[26],-0.274
same,glycan array binding signal (z-score),[27],-0.201
same,glycan array binding signal (z-score),[28],-0.181
same,glycan array binding signal (z-score),[29],-0.258
same,glycan array binding signal (z-score),[30],-0.175
same,glycan array binding signal (z-score),[31],-0.156
same,glycan array binding signal (z-score),[32],-0.31
same,glycan array binding signal (z-score),[33],-0.404
same,glycan array binding signal (z-score),[34],-0.218
same,glycan array binding signal (z-score),[35],-0.099
same,glycan array binding signal (z-score),[36],-0.318
same,glycan array binding signal (z-score),[37],-0.14

# Reference: the supplement of paper PMC8728848
